Sampled rows, rich in hits. Any-hit rate of the full collection: about 2.4%.
Wnt act – activates Wnt/beta-catenin signaling in a reporter cell assay. hit rate 1.2% among 300,000. activator, plate reader. activation, % at 9.35 µM; in the data active means activation above about 30%, passing the limit was not always enough; inconclusive means no clear call, values can overlap the other calls;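 further: 0% = neutral control wells and 100% = positive control wells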
miR122 inh – blocks miR-122 activity in Huh7 sensor cells. hit rate 0.3% among 340,000. activation (reporter increase), % at 12.5 µM. Huh7 miR-122 Renilla luciferase sensor, 48 h; neutral wells = 0, positive control = 100;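 active means mean replicate activation score at least 90 and every replicate individually at or above 90; inconclusive means only one of the two criteria met; inactive means neither criterion met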;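 further: higher luciferase means less miR-122 activity so hits act as miR-122 inhibitors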
NSD2 inh – blocks human histone methyltransferase NSD2; NSD2 peptide methylation, AlphaScreen, 120 min; hit rate 0.54% among 310,000; inhibition, % at 12.5 µM; O96028
Target sequence (O96028 whole entry, looked up): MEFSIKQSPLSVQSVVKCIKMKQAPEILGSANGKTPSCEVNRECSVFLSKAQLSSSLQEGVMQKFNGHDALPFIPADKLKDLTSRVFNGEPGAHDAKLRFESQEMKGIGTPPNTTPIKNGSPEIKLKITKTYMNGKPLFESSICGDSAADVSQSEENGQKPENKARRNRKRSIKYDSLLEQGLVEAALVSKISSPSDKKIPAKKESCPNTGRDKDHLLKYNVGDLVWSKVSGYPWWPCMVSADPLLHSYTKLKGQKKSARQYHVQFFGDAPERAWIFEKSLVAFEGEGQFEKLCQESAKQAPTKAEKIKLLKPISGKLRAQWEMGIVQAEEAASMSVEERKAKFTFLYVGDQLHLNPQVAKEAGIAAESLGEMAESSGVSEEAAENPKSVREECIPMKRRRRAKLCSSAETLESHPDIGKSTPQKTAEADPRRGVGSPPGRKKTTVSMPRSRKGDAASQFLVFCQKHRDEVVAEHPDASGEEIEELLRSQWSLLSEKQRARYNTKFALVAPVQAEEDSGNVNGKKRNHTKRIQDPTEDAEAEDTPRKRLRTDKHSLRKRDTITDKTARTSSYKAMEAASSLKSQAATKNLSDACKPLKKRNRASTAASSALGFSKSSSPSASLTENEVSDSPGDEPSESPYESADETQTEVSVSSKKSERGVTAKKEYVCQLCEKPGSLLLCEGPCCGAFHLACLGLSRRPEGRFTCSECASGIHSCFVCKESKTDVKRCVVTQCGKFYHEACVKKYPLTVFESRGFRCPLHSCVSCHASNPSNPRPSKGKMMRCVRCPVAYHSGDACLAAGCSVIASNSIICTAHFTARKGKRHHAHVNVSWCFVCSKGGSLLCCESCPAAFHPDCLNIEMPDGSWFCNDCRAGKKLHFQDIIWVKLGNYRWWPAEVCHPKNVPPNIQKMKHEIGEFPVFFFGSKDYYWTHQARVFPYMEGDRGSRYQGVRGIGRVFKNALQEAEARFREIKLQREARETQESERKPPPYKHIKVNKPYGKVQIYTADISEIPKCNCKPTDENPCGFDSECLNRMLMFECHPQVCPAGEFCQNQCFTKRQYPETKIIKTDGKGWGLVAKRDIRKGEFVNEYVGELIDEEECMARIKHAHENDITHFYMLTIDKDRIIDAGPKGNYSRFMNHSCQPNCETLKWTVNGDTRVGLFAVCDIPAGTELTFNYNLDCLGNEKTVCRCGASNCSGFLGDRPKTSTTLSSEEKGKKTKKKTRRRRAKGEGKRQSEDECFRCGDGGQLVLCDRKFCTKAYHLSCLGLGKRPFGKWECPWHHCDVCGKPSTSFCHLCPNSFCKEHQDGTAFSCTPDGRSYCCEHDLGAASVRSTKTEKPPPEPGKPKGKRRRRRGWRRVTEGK
MITF act – increases MITF-driven TRPM1 promoter luciferase signal. SK-MEL-5 TRPM1-promoter luciferase, 24 h; % of positive control, neutral wells = 0. activation, % at 12.5 µM. hit rate 0.75% among 300,000. AID 588334;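 active means mean activation of at least 80% with every replicate also reaching 80%; inconclusive means mean reaches 80% but some replicate falls short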;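 further: 0% = neutral control wells and 100% = parthenolide positive control wells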
Dyrk1A ADPGlo – Dyrk1A (rat) kinase inhibition; Q63470; ADP-Glo luminescence, NFATc1 peptide; inhibition, % at 12.5 µM; hit rate 0.43% among 310,000; AID 504441;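 further: plate controls were vehicle with enzyme for no effect and no enzyme for full effect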
GSIS activator – GLuc luminescence reporter in INS-1E cells, primary screen for activators of glucose-dependent secretion of insulin. activation, % at 16.6 µM. hit rate 0.61% among 370,000. AID 743287. INS-1E GLuc reporter insulin secretion, 2-3 h;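 active means lowest replicate activation of at least 40%, so every replicate reaches that level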;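 further: 0% = median of neutral control wells and 100% = median of IBMX positive control wells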
Numbers without * were called inactive; ? = inconclusive; . = no result shown; [ ] = remark or other dose. Unless noted, no stated cut-off is given here; in the data, active means inhibition above about 50%; inactive means the rest.

SMILES	Wnt act	miR122 inh	NSD2 inh	MITF act	Dyrk1A ADPGlo	GSIS activator
COc1cc(C(=O)Nc2ccc3c(c2)OCCO3)ccc1OC(C)C	.	3	-1	75	2	.
Cc1cccc(-c2nnc(SCc3ccccc3)o2)c1	42*	2	-1	44	5	.
O=C(COC(=O)C1CC1)Nc1ccc2c(c1)OCO2	47*	.	-4	11	-3	-4
O=C(NC(=S)Nc1ncccn1)c1ccc(F)cc1	7	-5	2	101*	6	4
O=C(CSc1nnc(-c2ccc(O)cc2)o1)Nc1ccc2c(c1)OCCO2	.	.	5	50	6	10
CC(C)c1ccc(NC(=O)c2ccccc2NC(=O)C2CCCCC2C(=O)O)cc1 (centres undefined)	35*	-3	-3	49	-4	-10
O=C(N/N=C/c1ccc(OC(=O)c2ccc([N+](=O)[O-])cc2)cc1)c1cccnc1	3	4	0	-2	-7	-3
CCc1ccc(NC(=O)c2cc(C)on2)cc1	0	-4	31	?	2	3
CCc1ccc(NC(=O)c2cccnc2)cc1	53*	-3	-3	74	-6	.
Cc1cc(-c2ccccc2)n2nc(N)nc2n1	-1	-1	2	6	-6	49*
COc1ccc(N2CCN(CC(=O)Nc3ncc(C)s3)CC2)cc1	1	.	0	7	-1	-2
CCc1nnc(NC(=O)CSc2nnc(-c3ccccc3NC(=O)c3ccccc3)o2)s1	-12	4	.	-2	-1	52*
COc1ccc(NC(=O)CSc2ncc(-c3ccc(F)cc3)n2Cc2ccco2)cc1	2	-3	-13	3	6	.
CO[C@H]1CN(C)C(=O)c2cc(NC(=O)Nc3ccccc3)ccc2OC[C@@H](C)N(C(C)=O)C[C@H]1C	.	-6[16.7 µM]	.	.	.	1
Cc1c(-c2cccc(Cl)c2)nc2ccccc2c1C(=O)NC1CC1	-1	6	-1	-8	1	99*
Nc1ccc2nc(-c3cc(Cl)c(N)c(Cl)c3)[nH]c2c1	43*	-5	0	51	3	.
O=C(Nc1ccccc1)C(=O)Nc1cccnc1	41*	-6	-3	33	5	.
Cc1noc(C)c1NC(=O)Nc1cccc2c1O[C@H](CN(C)Cc1ccccc1)[C@@H](C)CN([C@H](C)CO)C2=O	.	97*[16.7 µM]	.	.	.	19
CCCC(=O)Nc1ccc2c(c1)OC[C@@H](C)N(C(=O)CC)C[C@H](C)[C@H](OC)CN(C)C2=O	.	10[16.7 µM]	.	.	.	-6
CCOC(=O)C(=O)N(Nc1ccc(C)cc1)c1ccc(C)cc1	44*	.	0	28	0	2
COc1ccc(NC(=O)COC(=O)CN2C(=O)C3CC=CCC3C2=O)c([N+](=O)[O-])c1 (centres undefined)	40*	1	2	-8	2	.
Cc1ccnc(NS(=O)(=O)c2ccc(NC(=O)Cc3ccccc3)cc2)n1	1	-3	5	6	0	28
O=C(CCNC(=O)c1ccc(Cl)cc1)NC1CCCCCC1	38*	-19	0	10	1	1
CCCCNc1nc(N)nc(-c2cc(Cl)ccc2O)n1	-5	.	-3	20	5	-21
CO[C@@H]1CN(C)C(=O)c2cc(NC(=O)C3CCC3)ccc2OC[C@H](C)N(C)C[C@H]1C	.	.	.	.	.	0
SMILES	Wnt act	miR122 inh	NSD2 inh	MITF act	Dyrk1A ADPGlo	GSIS activator
C[C@@H]1CN([C@@H](C)CO)C(=O)c2cc(C#CCN(C)C)cnc2O[C@@H]1CN(C)C	.	5[16.7 µM]	.	.	.	24
c1ccc(N=Nc2ccc(C3=NCCO3)cc2)cc1	44*	-10	1	.	.	-3
COC(=O)CSc1nc2ccccc2nc1SCC(=O)OC	-1	-9	-4	-6	-11	67*
CC(C)NC(=O)N(C)C[C@@H]1Oc2cc(Br)ccc2S(=O)(=O)N([C@H](C)CO)C[C@H]1C	.	9[16.7 µM]	.	.	.	7
CCCCCCn1c(-c2cccs2)n[nH]c1=S	1	-2	7	0	9	46*
COc1cccc(C(=O)NC2=NCCS2)c1	44*	-2	-1	.	3	.
N#Cc1cccc(-c2ccc(C3[C@@H]4CN(S(=O)(=O)c5ccccc5)C[C@H]3N4)cc2)c1 (some centres undefined)	.	.	.	.	.	-7
O=C(CCSc1ccccn1)Nc1ccc(Br)cc1	62*	.	-4	58	1	-32
O=C(C[C@@H]1CC[C@H]2[C@@H](COC[C@@H](O)CN2CCc2ccccc2)O1)NCc1ccc(F)cc1	.	-1[16.7 µM]	.	.	.	-26
CC1(c2ccccc2)NC(=S)N2C1NC(=S)N2c1ccccc1 (centres undefined)	.	53	2	4	0	.
N/C(=N\OC(=O)c1ccc(Br)o1)c1ccccn1	8	.	-3	1	6	20
N/C(=N\C(=S)Nc1ccccc1)c1ccccc1	42*	-4	3	?	5	0
Cc1ccc(OCC(=O)Nc2ccccc2[N+](=O)[O-])c(Br)c1	64*	.	-3	79	1	-2
CN(C=[N+](C)C)c1cccc2c1C(=O)c1ccccc1C2=O	.	.	69*	-5	7	8
Cc1ccc(C(=O)OCC(=O)c2ccc[nH]2)s1	0	.	1	31	0	51
COc1ccc2c3c([nH]c2c1)[C@H](CO)N(C(=O)c1ccncc1)CC31CN(C(=O)CC2CC2)C1	.	.	.	.	.	8
CCOC(=O)Nc1ccc(S(=O)(=O)Nc2nc(C)cc(C)n2)cc1	1	0	30	2	-11	4
COc1ccc(C2N=C(c3ccccc3)NO2)cc1OC (centres undefined)	1	6	-4	68	0	0
O=C(Cc1cccc2ccccc12)Nc1ccccc1F	.	.	-2	.	.	.
Cc1csc2nc(CSc3nncn3-c3ccccc3)c(Br)n12	.	7	0	5	-8	.
CC(C)NC(=O)Nc1ccc2c(c1)C(=O)N([C@@H](C)CO)C[C@@H](C)[C@@H](CN(C)S(=O)(=O)c1cn(C)cn1)O2	.	-5[16.7 µM]	.	.	.	9
CN(C)C/C=C/C(=O)Nc1cccc(-c2c[nH]c3ncnc(Oc4ccc(NC(=O)CC(=O)Nc5ccc(F)cc5)cc4F)c23)c1	.	-1	.	-6	68*	.
N/C(=N\c1nc2ccccc2o1)NC(=O)c1ccccc1Br	7	.	-2	85*	-2	-1
Cc1ccc(NS(=O)(=O)c2cc(C(=O)NCc3ccncc3)ccc2C)cc1	-3	117*	4	-9	8	0
COc1cccc(COc2ccc3c(C)cc(=O)oc3c2)c1	46*	-12	-2	114*	-2	16
O=C(Nc1cccnc1)/C(N=Nc1cccnc1)=C(\O)c1ccccc1	.	.	7	-1	-3	75*
COc1cccc(CN(C)Cc2cc(=O)oc3c(C)c(C)ccc23)c1	0	3	8	4	0	-24
COc1ccc(/C(N)=N/OC(=O)c2cccc([N+](=O)[O-])c2C)cc1OC	.	3	-5	11	6	.

High-throughput results: PubChem BioAssay, Broad Institute
